# The source made the active and inactive calls.
# Tests used:
# [1] = optical density shifts of acrAB sulA E. coli – strain DRC41, OD650, 48 h, E. coli filamentation inducer project, primary screen (AID 1152); settings: higher = more signal, called active from +8 up or from −8 down;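 further: E. coli MC1000 strain DRC41 lacking acrAB efflux pump and sulA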
# [2] = probe aLefty1 binding on compound microarray – biochemical, small-molecule microarray, 635/667 nm fluorescence, primary screen (AID 1153); settings: higher = more signal;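 further: score merges spot fluorescence with signal-to-noise ratio from the scanned slide images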
# [3] = plasmodial surface anion channel blockers, osmotic lysis – cell-based, P. falciparum Indochina, OD700, 1 h, primary screen (AID 1154); settings: P. falciparum Indochina infected RBC osmotic lysis, higher = more signal, called active from +8 up or from −8 down
# [4] = plasmodial surface anion channel blockers, osmotic lysis – cell-based, P. falciparum Indochina, OD700, 2 h, primary screen (AID 1155);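 further: lysis reports solute entry through the parasite surface anion channel PSAC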; settings: P. falciparum Indochina infected erythrocytes, higher = more signal, called active from +8 up or from −8 down
# [5] = changes in parasitized red cell lysis, either direction – P. falciparum Indochina, OD700, 3 h, PSAC antagonist project, primary screen (AID 1156); settings: P. falciparum-infected erythrocytes, osmotic lysis, higher = more signal, called active from +8 up or from −8 down
# [6] = plasmodial surface anion channel blockers, osmotic lysis – cell-based, P. falciparum Indochina, OD700, 18 h, primary screen (AID 1157); settings: P. falciparum Indochina infected erythrocytes, osmotic lysis OD700, 18 h; higher = more signal, called active from +8 up or from −8 down
# [7] = S6 kinase pathway phospho-S6 level changes – cell-based, A549, cytoblot, luminescence, serum-stimulated, primary screen (AID 1158); settings: 5 h, higher = more signal;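 further: serum-stimulated A549 lung adenocarcinoma cells; signal is phosphorylated S6 detected by cytoblot immunostaining with HRP secondary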
# [8] = biological target: NADPH oxidase 2 (Homo sapiens) (UniProt P04839); experiment: compounds shifting NOX2 Amplex Red fluorescence – cell-based, HEK293-NOX2, PMA-stimulated, NOX inhibitor project, primary screen (AID 1159); settings: 45 min, higher = more signal, called active from +8 up or from −8 down; further: test concentration not given here
# [9] = biological target: NADPH oxidase 4 (Homo sapiens) (UniProt Q9NPH5); experiment: compounds shifting NOX4 Amplex Red fluorescence – cell-based, HEK293-NOX4, tetracycline-induced, NOX inhibitor project, primary screen (AID 1160); settings: HEK293-NOX4, Amplex Red H2O2 fluorescence, 45 min; higher = more signal, called active from +8 up or from −8 down
# [10] = biological target: NADPH oxidase 5 (Homo sapiens) (UniProt Q96PH1); experiment: compounds shifting NOX5 Amplex Red fluorescence – cell-based, HEK293-NOX5, NOX inhibitor project, primary screen (AID 1161); settings: HEK293-NOX5, ionomycin, 45 min, higher = more signal
# [11] = compound effects on lung adenocarcinoma cell viability – A549, calcein-AM fluorescence, 48 h, basal, profiling panel (AID 1162); settings: higher = more signal; further: test concentration not given here
# [12] = compound effects on differentiated 3T3-L1 adipocyte viability – cell-based, 3T3-L1 adipocytes, calcein-AM fluorescence, 48 h, basal, profiling panel (AID 1163); settings: 3T3-L1 adipocytes viability, higher = more signal; further: test concentration not given here
# [13] = compound effects on hepatocellular carcinoma cell viability – HepG2, calcein-AM fluorescence, 48 h, basal, profiling panel (AID 1164); settings: higher = more signal; further: test concentration not given here
# [14] = compound effects on multiple myeloma cell viability – MM1S, calcein-AM fluorescence, 48 h, basal, profiling panel (AID 1165); settings: higher = more signal;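 further: viability of MM1S multiple myeloma cells under basal unstimulated conditions; test concentration not given here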
# [15] = calcein-AM signal in unstimulated myeloma cells – cell-based, calcein-AM fluorescence, 48 h, PK04 Diversity Set, profiling panel (AID 1166); settings: RPMI8226 myeloma viability, higher = more signal;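 further: cells grown under basal conditions without added stimulus; test concentration not given here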
# [16] = JC-1 mitochondrial signal, unstimulated HepG2 cells – cell-based, JC-1 fluorescence, 24 h, 100 nL compound, profiling panel (AID 1167); settings: HepG2 mitochondrial potential, higher = more signal; further: test concentration not given here
# [17] = JC-1 mitochondrial signal, unstimulated adipocytes – cell-based, JC-1 fluorescence, 3T3-L1 adipocytes, 24 h, 100 nL compound, profiling panel (AID 1168); settings: JC-1 mitochondrial fluorescence, higher = more signal, called active from +8 up or from −8 down; further: test concentration not given here
# [18] = JC-1 mitochondrial signal, unstimulated myeloma cells – cell-based, JC-1 fluorescence, RPMI8226, 24 h, 100 nL compound, profiling panel (AID 1169); settings: JC-1 mitochondrial potential fluorescence, higher = more signal; further: test concentration not given here
# [19] = JC-1 mitochondrial signal, unstimulated MM1S myeloma – cell-based, JC-1 fluorescence, 24 h, 100 nL compound, profiling panel (AID 1170); settings: MM1S mitochondrial potential, higher = more signal; further: test concentration not given here
# [20] = resazurin metabolic signal in A549 cells – cell-based, resazurin fluorescence, 24 h, PK04 Diversity Set, profiling panel (AID 1171); settings: A549 viability, higher = more signal, called active from +8 up or from −8 down; further: test concentration not given here
# Chain of NADPH oxidase 5 (Homo sapiens) (Q96PH1 whole entry, looked up): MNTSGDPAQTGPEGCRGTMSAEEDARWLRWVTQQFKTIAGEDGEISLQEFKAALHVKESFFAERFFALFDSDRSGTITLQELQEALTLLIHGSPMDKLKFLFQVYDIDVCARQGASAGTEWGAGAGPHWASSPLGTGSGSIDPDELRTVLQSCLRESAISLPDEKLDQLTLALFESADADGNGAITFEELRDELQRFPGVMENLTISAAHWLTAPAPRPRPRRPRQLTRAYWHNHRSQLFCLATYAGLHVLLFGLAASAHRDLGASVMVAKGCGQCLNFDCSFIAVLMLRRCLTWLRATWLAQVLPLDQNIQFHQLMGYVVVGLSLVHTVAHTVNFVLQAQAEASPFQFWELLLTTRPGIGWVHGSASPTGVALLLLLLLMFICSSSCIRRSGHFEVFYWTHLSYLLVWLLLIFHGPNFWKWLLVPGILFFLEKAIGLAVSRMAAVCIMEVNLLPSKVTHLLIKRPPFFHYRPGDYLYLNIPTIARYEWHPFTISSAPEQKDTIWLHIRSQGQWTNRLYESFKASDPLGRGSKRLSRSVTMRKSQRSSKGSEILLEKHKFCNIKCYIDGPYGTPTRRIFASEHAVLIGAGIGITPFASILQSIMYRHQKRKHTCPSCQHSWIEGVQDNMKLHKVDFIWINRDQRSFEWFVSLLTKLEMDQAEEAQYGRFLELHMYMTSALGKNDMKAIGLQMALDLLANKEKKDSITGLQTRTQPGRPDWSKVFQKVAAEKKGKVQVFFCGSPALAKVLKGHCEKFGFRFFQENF
# Chain of NADPH oxidase 2 (Homo sapiens) (P04839 whole entry, looked up): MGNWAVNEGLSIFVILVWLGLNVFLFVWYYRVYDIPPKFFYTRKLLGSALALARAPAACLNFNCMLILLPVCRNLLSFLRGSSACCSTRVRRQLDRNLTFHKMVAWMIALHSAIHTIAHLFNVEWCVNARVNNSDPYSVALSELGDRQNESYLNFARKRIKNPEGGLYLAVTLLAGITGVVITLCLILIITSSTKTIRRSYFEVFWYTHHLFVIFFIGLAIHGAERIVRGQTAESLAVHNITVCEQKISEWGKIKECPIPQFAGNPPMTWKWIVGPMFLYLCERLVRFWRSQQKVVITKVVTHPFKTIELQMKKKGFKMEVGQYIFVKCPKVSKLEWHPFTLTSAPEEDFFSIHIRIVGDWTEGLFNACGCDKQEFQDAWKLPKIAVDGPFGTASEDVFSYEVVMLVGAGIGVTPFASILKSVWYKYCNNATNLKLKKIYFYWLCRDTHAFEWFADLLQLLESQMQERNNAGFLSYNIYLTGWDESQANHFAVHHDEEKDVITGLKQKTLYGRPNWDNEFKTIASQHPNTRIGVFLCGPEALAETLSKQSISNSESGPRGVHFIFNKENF
# Chain of NADPH oxidase 4 (Homo sapiens) (Q9NPH5 whole entry, looked up): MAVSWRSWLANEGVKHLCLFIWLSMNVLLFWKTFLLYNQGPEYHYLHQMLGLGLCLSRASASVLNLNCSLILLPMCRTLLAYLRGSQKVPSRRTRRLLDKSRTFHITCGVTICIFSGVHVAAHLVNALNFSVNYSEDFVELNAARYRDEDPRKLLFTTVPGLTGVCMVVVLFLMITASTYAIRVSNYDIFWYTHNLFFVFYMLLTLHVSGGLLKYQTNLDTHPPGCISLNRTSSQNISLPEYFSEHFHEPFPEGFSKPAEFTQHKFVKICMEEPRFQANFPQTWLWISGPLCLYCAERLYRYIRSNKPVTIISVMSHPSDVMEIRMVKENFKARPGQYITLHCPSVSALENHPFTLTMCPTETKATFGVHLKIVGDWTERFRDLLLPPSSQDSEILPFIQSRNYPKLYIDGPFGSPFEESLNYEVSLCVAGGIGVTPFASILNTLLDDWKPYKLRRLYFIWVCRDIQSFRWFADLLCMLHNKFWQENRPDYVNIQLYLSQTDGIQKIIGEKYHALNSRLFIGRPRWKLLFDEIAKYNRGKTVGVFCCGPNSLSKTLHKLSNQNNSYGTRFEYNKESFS
Structure (SMILES),z-score [1],composite z-score [2],z-score [3],z-score [4],z-score [5],z-score [6],z-score [7],z-score [8],z-score [9],z-score [10],z-score [11],z-score [12],z-score [13],z-score [14],z-score [15],z-score [16],z-score [17],z-score [18],z-score [19],z-score [20]
COCCOC(=O)N1C(=O)[C@@]2(c3cc(C#CCNC(N)=O)ccc31)[C@H](C(=O)NC[C@H](O)c1ccccc1)[C@H]1C(=O)O[C@H](c3ccccc3)[C@H](c3ccccc3)N1[C@@H]2c1ccc(OCCO)cc1,-0.242 (inactive),0.278,2.83 (inactive),0.757 (inactive),0.742 (inactive),0.581 (inactive),0.457,2.5 (inactive),1.01 (inactive),-0.677,-0.877,-0.116,-1.07,-0.286,0.995,-1.61,0.213 (inactive),0.418,-0.193,0.637 (inactive)
CCCC=C(CCC)[C@@H](NC(=O)c1ccccc1)c1ccc(C(=O)OC)cc1,0.119 (inactive),1.29,-0.072 (inactive),0.502 (inactive),-0.0759 (inactive),-0.289 (inactive),3.85,-3.83 (inactive),-3.23 (inactive),-1.45,-0.185,0.921,-0.535,-0.355,-1.08,-1.59,0.131 (inactive),-0.515,-1.12,0.18 (inactive)
CCCC=C(CCC)[C@@H](NC(=O)c1ccco1)c1ccc(C(=O)OC)cc1,-1.68 (inactive),0.48,-0.687 (inactive),0.324 (inactive),0.893 (inactive),1.11 (inactive),-0.277,-0.0272 (inactive),1.46 (inactive),1.99,-4.29,-1.72,-5.68,-3.26,-4.76,-4.88,-0.458 (inactive),-0.736,-2.86,6.91 (inactive)
O=C1O[C@@H](c2ccccc2)[C@@H](c2ccccc2)N2[C@@H](c3ccc(OCCO)cc3)[C@]3(C(=O)Nc4ccc(C#CCCO)cc43)[C@@H](C(=O)Nc3nc4ccccc4s3)[C@H]12,2.3 (inactive),0.573,1.01 (inactive),-0.0042 (inactive),-1.53 (inactive),-1.15 (inactive),0.922,0.762 (inactive),0.868 (inactive),1.52,0.0652,0.794,-0.354,-0.267,-0.0767,-3.09,1.57 (inactive),-1.06,-1.49,1.58 (inactive)
C=CCC(OC(C)=O)[C@@H]1[C@@H](N(Cc2cccc3ccccc23)C(=O)c2cccc3ccccc23)c2cc(OCCCO)ccc2N1C(=O)Cc1ccc2ccccc2c1 (stereo not given in full),-0.341 (inactive),0.211,0.704 (inactive),0.0473 (inactive),1.02 (inactive),0.334 (inactive),0.326,-1.93 (inactive),-0.859 (inactive),-2.79,-0.612,-0.151,-0.663,0.0031,-1.9,2.09,-0.0423 (inactive),0.00587,-0.00493,-0.0737 (inactive)
COCCOC(=O)N1C(=O)[C@@]2(c3cc(C#CCC(C(=O)OC)C(=O)OC)ccc31)[C@H](C(=O)N1CCc3cc(OC)c(OC)cc3C1)[C@H]1C(=O)O[C@H](c3ccccc3)[C@H](c3ccccc3)N1[C@@H]2c1ccc(O)cc1,-0.0961 (inactive),0.191,0.577 (inactive),0.524 (inactive),-0.5 (inactive),0.0513 (inactive),-0.111,1.91 (inactive),0.862 (inactive),0.912,0.373,0.643,0.391,-0.422,-1.54,0.448,-0.216 (inactive),0.109,0.516,0.0392 (inactive)
CN1C(=O)[C@]2(CCC(=O)OC(C)(C)C)N=C(c3ccc(OCCCO)cc3)O[C@@H]2c2ccccc21,0.504 (inactive),0.448,33.2 (active),29.3 (active),2.63 (inactive),2.68 (inactive),-0.0426,-2.09 (inactive),-0.534 (inactive),-1.44,-0.024,0.834,-0.54,-0.964,-3.26,1.29,1.41 (inactive),-0.931,0.129,-0.877 (inactive)
CCCCC(=C=CC[C@@H](O)c1cccc(OCCO)c1)C[C@@H](O)COCc1ccccc1,1.76 (inactive),-0.101,16.3 (active),1.3 (inactive),0.605 (inactive),-1.07 (inactive),2.58,-1.61 (inactive),-1.01 (inactive),-2.47,1.1,1.79,1.3,-1.21,0.286,-0.0343,0.436 (inactive),-0.785,-0.91,-0.0721 (inactive)
[N-]=[N+]=NCc1ccccc1C[C@@]1(C(=O)O)N=C(c2ccc(OCCCO)cc2)O[C@@H]1c1ccccc1CN=[N+]=[N-],0.583 (inactive),0.313,22.1 (active),4.92 (inactive),-0.995 (inactive),-0.336 (inactive),1.03,0.887 (inactive),1.54 (inactive),2.03,0.737,0.2,0.0664,-0.274,-2.21,-0.168,-0.186 (inactive),-0.477,-0.824,0.855 (inactive)
CO[C@H]1O[C@H](CO)[C@@H](OC(=O)Nc2ccc3c(c2)OCO3)[C@@H]2OC(=O)[C@@H](Cc3ccccc3)C/C=C/C[C@H](Cc3ccccc3)C(=O)O[C@@H]12,0.239 (inactive),0.12,2.93 (inactive),0.825 (inactive),0.0814 (inactive),1.09 (inactive),0.401,-0.895 (inactive),-0.162 (inactive),-1.47,1.9,-2.78,0.843,-0.69,-0.197,0.186,0.912 (inactive),-0.469,-0.897,-1.64 (inactive)
C=CC[C@@]1(C(=O)O)N=C(c2ccc(OCCCO)cc2)O[C@@H]1c1ccccc1CN=[N+]=[N-],0.578 (inactive),-0.335,25.8 (active),16.5 (active),1.15 (inactive),1.71 (inactive),0.842,-0.235 (inactive),1.24 (inactive),0.186,-0.473,0.891,0.545,0.15,0.0466,0.171,-0.164 (inactive),-0.973,-1.54,0.611 (inactive)
COC(=O)C(CC#Cc1ccc2c(c1)[C@]1(C(=O)N2)[C@H](c2ccc(O)cc2)N2[C@H](c3ccccc3)[C@H](c3ccccc3)OC(=O)[C@H]2[C@@H]1C(=O)N1CCc2cc(OC)c(OC)cc2C1)C(=O)OC,-0.958 (inactive),0.156,1.4 (inactive),0.923 (inactive),0.848 (inactive),0.591 (inactive),-0.747,2.05 (inactive),0.706 (inactive),0.218,-0.581,-0.959,-0.184,-1.71,-4.43,-2.15,0.124 (inactive),-1.22,-1.03,-0.0149 (inactive)
COc1ccc(C(O)C2C=CC3C(=O)N(C)C(=O)C3N2Nc2ccc([N+](=O)[O-])cc2[N+](=O)[O-])cc1OCc1ccccc1 (stereo not given),-1.07 (inactive),0.703,-0.686 (inactive),0.958 (inactive),0.0971 (inactive),0.975 (inactive),-1.21,0.0939 (inactive),0.703 (inactive),2.34,-0.65,-0.861,0.166,0.106,-0.499,-0.475,-0.74 (inactive),0.0687,-0.371,-0.682 (inactive)
CC1(C)OC[C@@]23C=C(Br)[C@@H](C[C@H]12)[C@@]1(CO1)C3=O,-0.68 (inactive),0.0557,-0.396 (inactive),0.355 (inactive),0.0349 (inactive),-0.0371 (inactive),-0.552,0.173 (inactive),0.63 (inactive),-0.278,0.0066,-0.588,-0.0344,-0.229,-0.215,-0.973,0.228 (inactive),0.855,-0.151,-0.843 (inactive)
CC(=O)NCCCC[C@@H]1NC(=O)[C@@H]2C[C@H](C(=O)NCCCCCC[N+](C)(C)C)[C@H](c3ccc(O)cc3)N2C1=O,-0.303 (inactive),0.102,1.5 (inactive),0.0681 (inactive),-3.5 (inactive),0.0574 (inactive),-0.879,0.881 (inactive),0.983 (inactive),0.139,0.131,-0.348,-0.611,0.258,-0.539,-1.33,0.164 (inactive),0.169,-0.5,-0.557 (inactive)
CN1C(=O)C2C=CC(C(O)c3ccc(-c4ccccc4)s3)N(Nc3ccccc3)C2C1=O (stereo not given),-1.06 (inactive),0.612,2.55 (inactive),1.05 (inactive),0.156 (inactive),1.29 (inactive),-0.857,-1.21 (inactive),-4.15 (inactive),-1.81,-0.485,-1.2,-0.99,-0.467,-1.64,-1.44,-0.896 (inactive),-0.364,-0.138,-0.086 (inactive)
COc1cc(OC)c(C(O)C2C=CC3C(=O)N(c4ccccc4)C(=O)C3N2Nc2ccccc2F)cc1Br (stereo not given),-1.76 (inactive),0.692,7.23 (inactive),2.36 (inactive),0.449 (inactive),1.54 (inactive),-0.822,-1.32 (inactive),-4.43 (inactive),-2.21,-1.06,-1.41,0.302,-0.303,-0.308,-2.04,-1.17 (inactive),0.26,-0.645,-0.568 (inactive)

# From PubChem BioAssay
